Measurements: PubChem BioAssay (Tox21)
Active and inactive are the calls of the source. Where a call stands in place of a potency, no number is given. The call rests on the fitted dose curve; in most records, active means well fitted curve in the direction sought with a large enough effect in the repeat runs; inconclusive means weak or mixed curves; inactive means flat fitted curve, though single readings scatter.

Assay: qHTS assay to test for compound auto fluorescence at 590 nm (red) in HepG2 cells (AID 720674)
Conditions: HepG2 autofluorescence, red 540/590 nm, 1 h; series mostly up to 91.3 µM
Outline: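 Rose Bengal sodium served as the red fluorophore standard. HepG2 monolayers (overnight attachment, MEM with 10% FBS) were exposed to test compounds for 1 hr at 37 C and read at Ex 540/Em 590 nm.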

Structure (SMILES) | outcome | fluorescence, relative to Rose Bengal
NC(=O)c1ncn([C@@H]2O[C@H](CO)[C@@H](O)[C@H]2O)c1N | inactive | 
CC(C)[N+](C)(C)CC(O)COc1cccc2ccccc12 (stereo unspecified) | inactive | 
C=C(C)[C@H]1CC=C(C)CC1 | inactive | 
CSc1nc(NC2CC2)nc(NC(C)(C)C)n1 | inactive | 
CC(O)CN(CCCN(C)C)CCCN(C)C (stereo unspecified) | inactive | 
OCCN1C[C@H](O)[C@@H](O)[C@H](O)[C@H]1CO | inactive | 
[O-][N+](=Nc1ccccc1)c1ccccc1 | inactive | 
O=[N+]([O-])c1ccc(Oc2ccc([N+](=O)[O-])cc2)cc1 | inactive | 
OCC(O)[C@@H](O)[C@H](O)[C@H](O)CO[C@H]1O[C@H](CO)[C@@H](O)[C@H](O)[C@H]1O (stereo partly specified) | inactive | 
CC(C)c1cccc(O)c1 | inactive | 
CO | inactive | 
COc1cccc(Br)c1 | inactive | 
O=C(O)C(O)[C@H](O)[C@@H](O)[C@H](O)[C@H](O)CO (stereo partly specified) | inactive | 
CCCCCCCCC=O | inactive | 
C=C(C)C(=O)NCCCN(C)C | inactive | 
CC(C)(O)C(=O)c1ccc(OCCO)cc1 | inactive | 
N#CCN(CC#N)CCN(CC#N)CC#N | inactive | 
CC/C=C\CCCCO | inactive | 
CCCCCCOC(=O)c1ccccc1O | inactive | 
CC(C)N1C(=O)c2ccccc2C1=O | inactive | 
O=[N+]([O-])c1ccc(CCO)cc1 | inactive | 
COc1cc(O)cc(O)c1 | inactive | 
O=C(O)CCNC(=O)c1ccc(N=Nc2ccc(O)c(C(=O)O)c2)cc1 | inactive | 
CC(C)c1cccc(C(C)C)c1N | inactive | 
CO[Si](OC)(OC)OC | inactive | 
NS(=O)(=O)c1cc2c(cc1Cl)NC(CSCc1ccccc1)=NS2(=O)=O |  | -0.338% [at 18.6 µM] (inactive)
CCCCOCC(C)OCC(C)O (stereo unspecified) | inactive | 
CCCCCCCCCCCCCCCCCCOCC(O)CO (stereo unspecified) | inactive | 
C=CCOc1nc(OCC=C)nc(OCC=C)n1 | inactive | 

Assay: qHTS assay to test for compound auto fluorescence at 535 nm (green) in HepG2 cells (AID 720675)
Conditions: green autofluorescence 485/535 nm, 1 h; series mostly up to 91.3 µM

Structure (SMILES) | outcome | fluorescence, % of fluorescein control
CC(=O)CCc1ccc(O)cc1 | inactive | 
NC(=O)c1ncn([C@@H]2O[C@H](CO)[C@@H](O)[C@H]2O)c1N | inactive | 
c1ccc(SCCSc2ccccc2)cc1 | inactive | 
CC(C)[N+](C)(C)CC(O)COc1cccc2ccccc12 (stereo unspecified) | inactive | 
C=C(C)[C@H]1CC=C(C)CC1 | inactive | 
CSc1nc(NC2CC2)nc(NC(C)(C)C)n1 | inactive | 
CC(O)CN(CCCN(C)C)CCCN(C)C (stereo unspecified) | inactive | 
COC[C@H](c1ccc(C(F)(F)F)cc1)N1CCN(C2(C)CCN(C(=O)c3c(C)ncnc3C)CC2)C[C@H]1C | inactive | 
OCCN1C[C@H](O)[C@@H](O)[C@H](O)[C@H]1CO | inactive | 
[O-][N+](=Nc1ccccc1)c1ccccc1 | inactive | 
O=[N+]([O-])c1ccc(Oc2ccc([N+](=O)[O-])cc2)cc1 | inactive | 
OCC(O)[C@@H](O)[C@H](O)[C@H](O)CO[C@H]1O[C@H](CO)[C@@H](O)[C@H](O)[C@H]1O (stereo partly specified) | inactive | 
CC(C)c1cccc(O)c1 | inactive | 
CO | inactive | 
COc1cccc(Br)c1 | inactive | 
CCc1cc(S(=O)(=O)O)c2cc(C(C)C)cccc1-2 | inactive | 
O=C(O)C(O)[C@H](O)[C@@H](O)[C@H](O)[C@H](O)CO (stereo partly specified) | inactive | 
CCCCCCCCC=O | inactive | 

Structure (SMILES) | outcome | fluorescence, % of fluorescein control
C=C(C)C(=O)NCCCN(C)C | inactive | 
CC(C)(O)C(=O)c1ccc(OCCO)cc1 | inactive | 
N#CCN(CC#N)CCN(CC#N)CC#N | inactive | 
CC/C=C\CCCCO | inactive | 
COc1cccc(OC)c1 | inactive | 
CCCCCCOC(=O)c1ccccc1O | inactive | 
CC(C)N1C(=O)c2ccccc2C1=O | inactive | 
O=[N+]([O-])c1ccc(CCO)cc1 | inactive | 
COc1cc(O)cc(O)c1 | inactive | 
O=C(O)CCNC(=O)c1ccc(N=Nc2ccc(O)c(C(=O)O)c2)cc1 | inactive | 
CC(C)c1cccc(C(C)C)c1N | inactive | 
CO[Si](OC)(OC)OC | inactive | 
NS(=O)(=O)c1cc2c(cc1Cl)NC(CSCc1ccccc1)=NS2(=O)=O |  | 0.0219% [at 18.6 µM] (inactive)
CCCCOCC(C)OCC(C)O (stereo unspecified) | inactive | 
Cc1ccccc1C(=O)O | inactive | 
CCCCCCCCCCCCCCCCCCOCC(O)CO (stereo unspecified) | inactive | 
C=CCOc1nc(OCC=C)nc(OCC=C)n1 | inactive | 
Cn1ccc2cc3c(cc21)CCN3C(=O)Nc1cccnc1 | inactive | 

Assay: qHTS assay to test for compound auto fluorescence at 460 nm (blue) in HEK293 cells (AID 720678)
Conditions: blue autofluorescence 405/460 nm; series mostly up to 91.3 µM
Outline: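 Measured: blue fluorescence (Ex 405/Em 460 nm) of compound-treated HEK293 cells, incubated overnight at 37C with 5% CO2 and scaled to triamterene equivalents.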

Structure (SMILES) | Potency | fluorescence, % of triamterene
CC(=O)CCc1ccc(O)cc1 | inactive | 
NC(=O)c1ncn([C@@H]2O[C@H](CO)[C@@H](O)[C@H]2O)c1N | inactive | 
c1ccc(SCCSc2ccccc2)cc1 | inactive | 
CC(C)[N+](C)(C)CC(O)COc1cccc2ccccc12 (stereo unspecified) | inactive | 
C=C(C)[C@H]1CC=C(C)CC1 | inactive | 
CSc1nc(NC2CC2)nc(NC(C)(C)C)n1 | inactive | 
CC(O)CN(CCCN(C)C)CCCN(C)C (stereo unspecified) | inactive | 
COC[C@H](c1ccc(C(F)(F)F)cc1)N1CCN(C2(C)CCN(C(=O)c3c(C)ncnc3C)CC2)C[C@H]1C | inactive | 
OCCN1C[C@H](O)[C@@H](O)[C@H](O)[C@H]1CO | inactive | 
[O-][N+](=Nc1ccccc1)c1ccccc1 | inactive | 
O=[N+]([O-])c1ccc(Oc2ccc([N+](=O)[O-])cc2)cc1 | inactive | 
OCC(O)[C@@H](O)[C@H](O)[C@H](O)CO[C@H]1O[C@H](CO)[C@@H](O)[C@H](O)[C@H]1O (stereo partly specified) | inactive | 
CC(C)c1cccc(O)c1 | inactive | 
CO | inactive | 
COc1cccc(Br)c1 | inactive | 
CCc1cc(S(=O)(=O)O)c2cc(C(C)C)cccc1-2 | inactive | 
O=C(O)C(O)[C@H](O)[C@@H](O)[C@H](O)[C@H](O)CO (stereo partly specified) | inactive | 
CCCCCCCCC=O | inactive | 

Structure (SMILES) | Potency | fluorescence, % of triamterene
C=C(C)C(=O)NCCCN(C)C | inactive | 
CC(C)(O)C(=O)c1ccc(OCCO)cc1 | inactive | 
N#CCN(CC#N)CCN(CC#N)CC#N | inactive | 
CC/C=C\CCCCO | inactive | 
COc1cccc(OC)c1 | inactive | 
CCCCCCOC(=O)c1ccccc1O | inactive | 
CC(C)N1C(=O)c2ccccc2C1=O | inactive | 
O=[N+]([O-])c1ccc(CCO)cc1 | inactive | 
COc1cc(O)cc(O)c1 | inactive | 
O=C(O)CCNC(=O)c1ccc(N=Nc2ccc(O)c(C(=O)O)c2)cc1 | inactive | 
CC(C)c1cccc(C(C)C)c1N | inactive | 
CO[Si](OC)(OC)OC | inactive | 
NS(=O)(=O)c1cc2c(cc1Cl)NC(CSCc1ccccc1)=NS2(=O)=O |  | -0.0281% [at 18.6 µM] (inactive)
CCCCOCC(C)OCC(C)O (stereo unspecified) | inactive | 
Cc1ccccc1C(=O)O | inactive | 
CCCCCCCCCCCCCCCCCCOCC(O)CO (stereo unspecified) | inactive | 
C=CCOc1nc(OCC=C)nc(OCC=C)n1 | inactive | 
Cn1ccc2cc3c(cc21)CCN3C(=O)Nc1cccnc1 | inactive | 
